Drawing on PubChem BioAssay, this text covers fluorescence slope change for one molecule.

Results filed as inconclusive are left out. The source made the active and inactive calls. No stated cut-off is given here; in the data, active means fluorescence slope change above about 50%; inconclusive means mostly about 31% to 49%; inactive means weaker than that.

The target of the test is ATP-dependent translocase ABCB1 (Homo sapiens) (UniProt P08183). Briefly: MDR1 (ABCB1) efflux transporter inhibition, cell-based (AID 377). Conditions: MDR1-expressing cells, fluorescent substrate accumulation slope; hits give high values; concentration not given here.
ATP-dependent translocase ABCB1 (Homo sapiens), sequence (P08183 whole entry, looked up): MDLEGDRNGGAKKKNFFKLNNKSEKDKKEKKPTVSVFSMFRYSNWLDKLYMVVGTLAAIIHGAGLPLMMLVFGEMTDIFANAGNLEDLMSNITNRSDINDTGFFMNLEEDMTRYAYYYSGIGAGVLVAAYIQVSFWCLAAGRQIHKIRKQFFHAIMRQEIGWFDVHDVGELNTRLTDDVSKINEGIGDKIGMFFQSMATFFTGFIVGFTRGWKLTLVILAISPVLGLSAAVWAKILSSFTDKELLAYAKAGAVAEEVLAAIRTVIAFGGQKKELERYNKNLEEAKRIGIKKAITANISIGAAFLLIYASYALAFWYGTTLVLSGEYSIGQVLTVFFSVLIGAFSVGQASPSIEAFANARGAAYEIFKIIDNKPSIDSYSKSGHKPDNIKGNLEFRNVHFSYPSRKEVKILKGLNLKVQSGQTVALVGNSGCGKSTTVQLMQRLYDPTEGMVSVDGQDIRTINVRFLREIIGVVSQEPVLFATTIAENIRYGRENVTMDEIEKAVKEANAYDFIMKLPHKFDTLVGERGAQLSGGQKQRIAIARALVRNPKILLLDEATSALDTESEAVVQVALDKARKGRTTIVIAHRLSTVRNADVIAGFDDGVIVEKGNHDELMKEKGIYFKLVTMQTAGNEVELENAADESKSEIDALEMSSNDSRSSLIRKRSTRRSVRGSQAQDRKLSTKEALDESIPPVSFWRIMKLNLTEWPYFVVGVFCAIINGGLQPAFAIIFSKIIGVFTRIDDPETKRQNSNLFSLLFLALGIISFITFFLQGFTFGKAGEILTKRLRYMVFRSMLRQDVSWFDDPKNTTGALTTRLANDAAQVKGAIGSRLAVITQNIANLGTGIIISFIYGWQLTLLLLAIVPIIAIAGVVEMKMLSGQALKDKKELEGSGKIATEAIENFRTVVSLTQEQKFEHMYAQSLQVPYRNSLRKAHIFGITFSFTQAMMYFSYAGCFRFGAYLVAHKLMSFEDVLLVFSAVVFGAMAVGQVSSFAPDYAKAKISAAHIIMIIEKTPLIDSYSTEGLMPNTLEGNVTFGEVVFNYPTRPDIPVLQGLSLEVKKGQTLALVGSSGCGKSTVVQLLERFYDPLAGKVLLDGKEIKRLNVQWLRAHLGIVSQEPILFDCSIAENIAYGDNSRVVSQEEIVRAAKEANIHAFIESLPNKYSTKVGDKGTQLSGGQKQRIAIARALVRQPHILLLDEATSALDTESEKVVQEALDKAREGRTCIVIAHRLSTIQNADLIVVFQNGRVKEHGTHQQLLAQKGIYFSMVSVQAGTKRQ

Turning to `CO[C@H]1/C=C/O[C@@]2(C)Oc3c(C)c(O)c4c(O)c(c(/C=N/N5CCN(C)CC5)c(O)c4c3C2=O)NC(=O)/C(C)=C\C=C\[C@H](C)[C@H](O)[C@@H](C)[C@@H](O)[C@@H](C)[C@H](OC(C)=O)[C@@H]1C`, the fluorescence slope change was 69.2% (active).
